# Assay results published in PubChem BioAssay (Tox21).
# Values joined by “and” are separate entries in the source; they are usually repeats but may differ in a detail not shown here. Identical values can stand only once. Unmarked numbers belong to inactive results. Inconclusive results are not listed. A call without a number means that no potency is given here. Active and inactive are the calls of the source. Unless noted, calls come from the whole dose curve.
# How the values were obtained:
# [1] = Nuclear factor erythroid 2-related factor 2/antioxidant responsive element (Nrf2/ARE) small molecule agonists: qHTS cell viability counter screen in human keratinocytes (AID 1919968; active = well fitted curve in the direction sought with a large enough effect in the repeat runs; an effect the other way counts as inactive or inconclusive; note: nearly all actives have a fitted effect of over 55% in size; note: potency is the fitted concentration of half-maximal effect)
# Method in brief: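 Cytotoxicity was multiplexed with the Nrf2/ARE luciferase assay in the same wells. Stably transfected HaCaT keratinocytes were treated with test compounds for 23 h at 37 C. Cell viability was then measured by CellTiter-Fluor fluorescence.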
# [2] = Nuclear factor erythroid 2-related factor 2/antioxidant responsive element (Nrf2/ARE) small molecule agonists: luciferase reporter gene qHTS assay in human keratinocytes (AID 1919969); note: nearly all actives have a fitted effect of over 35% in size
# [3] = molecular target: Gonadotropin-releasing hormone receptor (Homo sapiens) (UniProt P30968); test: Human gonadotropin-releasing hormone receptor (GnRHR) small molecule agonists, calcium flux assay in GnRHR-HEK293 cells (AID 1920063); note: nearly all actives have a fitted effect of over 35% in size
# Method in brief: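 Agonist activity was measured as intracellular calcium flux in HEK293 cells engineered to stably express human GnRHR. After dye loading for 1 hour at 37 C, compounds in DMSO were added and fluorescence was followed for 3 minutes.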
# [4] = molecular target: KiSS-1 receptor (Homo sapiens) (UniProt Q969F8); test: Human kisspeptin (KISS1R) small molecule agonists, calcium flux assay in KISS1R-HEK293 cells (AID 1920064; active = well fitted curve in the direction sought with a large enough effect in the repeat runs; an effect the other way counts as inactive or inconclusive)
# Method in brief: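 Agonist activity is monitored as intracellular calcium rise in engineered HEK293 cells carrying human KISS1R. Cells are dye-loaded for 1 h at 37 C before compound addition, and fluorescence is recorded for 3 min.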
# [5] = G protein-coupled receptor (GPCR) small molecule agonists, calcium flux assay: HEK293 wild type cell line counter screen (AID 1920065)
# Method in brief: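 Seed cells, incubate 18 h (37 C, 5% CO2); add calcium dye, 1 h at 37 C; pin-transfer compounds, ATP control or DMSO; read fluorescence 480/540 nm each second for 3 min.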
# [6] = p53 small molecule agonists, cell-based qHTS assay with human liver microsomes (AID 1963577)
# Method in brief: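 Fluorescence of the beta-lactamase reporter in p53RE-bla cells, detected with LiveBLAzer substrate (2 h, room temperature, dark), served as the read-out after 16 h compound exposure at 37 C with human liver microsomes and NADPH, each 0.5 mg/mL final.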
# [7] = p53 small molecule agonists, cell-based qHTS assay with rat liver microsomes (AID 1963578)
# Method in brief: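 Cells carrying a p53 response element–beta-lactamase reporter were plated and rested 5 h, then dosed with compound in DMSO plus rat liver microsomes and NADPH, each at 0.5 mg/mL final. After 16 h at 37 C, LiveBLAzer substrate was added for 2 h.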
# [8] = p53 small molecule agonists, cell-based qHTS assay with human liver microsomes: qHTS cell viability counter screen (AID 1963579); note: nearly all actives have a fitted effect of over 45% in size; note: potency is the fitted concentration of half-maximal effect
# Method in brief: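 Cytotoxicity counter screen: p53RE-bla, 4,000 cells/well; 5 h settle, 37 C/5% CO2; cpd + HLM 0.5 mg/mL + NADPH 0.5 mg/mL (final); 16 h, 37 C; CellTiter-Glo, 30 min RT, luminescence.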
# [9] = p53 small molecule agonists, cell-based qHTS assay with rat liver microsomes: qHTS cell viability counter screen (AID 1963580); note: nearly all actives have a fitted effect of over 45% in size; note: potency is the fitted concentration of half-maximal effect
# Method in brief: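 After the beta-lactamase ratio was read, CellTiter-Glo was added to the same wells and luminescence measured at 30 min; cells had been treated 16 h at 37 C with compounds, rat liver microsomes and NADPH (0.5 mg/mL final each).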
# [10] = p53 small molecule agonists, cell-based qHTS assay: qHTS cell viability counter screen (AID 1963581); note: nearly all actives have a fitted effect of over 45% in size; note: potency is the fitted concentration of half-maximal effect
# Method in brief: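 Viability was counter-screened in parallel with the p53 agonist reporter by measuring intracellular ATP luminescence in the same HCT-116 p53RE-bla wells after 16 h compound treatment at 37 C.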
# [11] = molecular target: 5-hydroxytryptamine receptor 2A (Homo sapiens) (UniProt P28223); test: 5-hydroxytryptamine receptor 2A (HTR2A) small molecule agonists, cell-based qHTS assay (AID 1963587); note: nearly all actives have a fitted effect of over 30% in size
# Method in brief: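 CHO cells stably expressing human HTR2A, plated 18 h, loaded with calcium dye 1 h at 37 C. Agonist mode: compounds added and intracellular calcium fluorescence recorded kinetically for 2 min at 1 sec intervals.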
# [12] = molecular target: Muscarinic acetylcholine receptor M1 (Homo sapiens) (UniProt P11229); test: Cholinergic receptor muscarinic 1 (CHRM1) small molecule agonists, cell-based qHTS assay (AID 1963589); note: nearly all actives have a fitted effect of over 35% in size
# Method in brief: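 Cells were plated and incubated 18 h at 37 C/5% CO2, loaded with calcium dye for 1 h at 37 C, then treated with compounds in DMSO. Fluorescence was recorded kinetically at 1 sec intervals.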
# [13] = cAMP Responsive Elements (CRE) small molecule agonists, cell-based qHTS assay (AID 1963590)
# Method in brief: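 Cells carrying a CRE-driven beta-lactamase reporter (HEK 293T) are seeded, incubated overnight (18 h), and treated with test compounds for 3 h at 37 C; reporter activity is then detected with a FRET substrate after 2 h at room temperature.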
# [14] = cAMP Responsive Elements (CRE) small molecule antagonists, cell-based qHTS assay (AID 1963591; active = well fitted inhibition curve with a large enough effect in the signal ratio in the repeat runs, not every such curve was filed as active; the % refers to the signal ratio)
# Method in brief: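 Cells (CRE-bla HEK 293T, DMEM with 10% dialyzed FBS and 25 mM HEPES) are seeded and incubated 18 h. Compounds are added with NKH477 agonist at 0.25 uM final for 3 h, then FRET substrate for 2 h.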
# [15] = molecular target: Beta-2 adrenergic receptor (Homo sapiens) (UniProt P07550); test: Adrenergic beta2 receptor (ADRB2) small molecule antagonists, cell-based qHTS assay (AID 1963592); note: series mostly up to about 92 µM; nearly all actives have a fitted effect of over 50% in size
# Method in brief: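 Assay format: CHO-ADRB2 cells, 18-20hr seeding at 37C/5% CO2, then compound plus 1nM isoproterenol agonist mix for 0.5hr RT. Homogeneous time-resolved fluorescence cAMP detection after 1hr, expressed as 665/615 nm ratio.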
# [16] = molecular target: Beta-2 adrenergic receptor (Homo sapiens) (UniProt P07550); test: Adrenergic beta2 receptor (ADRB2) small molecule agonists, cell-based qHTS assay (AID 1963593);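 note: CHO cells stably overexpressing human ADRB2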
# Method in brief: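 CHO cells stably over-expressing ADRB2 were plated overnight at 37C, then dosed with compounds plus a stimulation mix containing 100uM IBMX and 25uM Ro-20-1724 for 0.5hr at room temperature. cAMP was measured by HTRF competition, 1hr.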
# [17] = molecular target: D(2) dopamine receptor (Homo sapiens) (UniProt P14416); test: Dopamine D2 receptor (DRD2) small molecule antagonists, cell-based qHTS assay (AID 1963595; active = well fitted inhibition curve with a large enough effect in the signal ratio in the repeat runs, with a control signal flat; the % refers to the signal ratio)
# Method in brief: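 Cells were plated and grown for 24 h at 37 °C. Ro20-1724 (0.1 mM final) went in first, then compound for 10 min. NKH477 (200 nM) with quinpirole (12 nM) followed for 30 min at RT, then HTRF detection reagents for 1 h.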
# [18] = molecular target: Muscarinic acetylcholine receptor M1 (Homo sapiens) (UniProt P11229); test: Cholinergic receptor muscarinic 1 (CHRM1) small molecule antagonists, cell-based qHTS assay (AID 1963588); note: nearly all actives have a fitted effect of over 40% in size; note: potency is the fitted concentration of half-maximal effect
# Method in brief: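 Compounds were tested at 15 concentrations in three independent runs. Dye-loaded CHRM1-CHO cells were exposed 5 min at room temperature before stimulation by acetylcholine added at 50nM. Intracellular calcium was read kinetically on FDSS for 3 min.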
# [19] = molecular target: D(2) dopamine receptor (Homo sapiens) (UniProt P14416); test: Dopamine D2 receptor (DRD2) small molecule agonists, cell-based qHTS assay (AID 1963594); note: nearly all actives have a fitted effect of over 35% in size
# Method in brief: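 HEK293 cells stably expressing human DRD2, pre-treated with PDE inhibitor Ro20-1724 (0.1 mM final) and compound 10 min at room temperature, then stimulated with NKH477 (200nM […]) for 30 min. cAMP read by HTRF (665/620 nm).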
# [20] = p53 small molecule agonists, cell-based qHTS assay (AID 1963582; active = well fitted activation curve with a large enough effect in the signal ratio in the repeat runs, not every such curve was filed as active; the % refers to the signal ratio)
# Method in brief: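 Cells carrying a p53-responsive bla reporter are treated with test compounds for 16 h at 37 C; beta-lactamase activity is then detected with LiveBLAzer B/G FRET substrate after 2 h at room temperature.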
# Chain of KiSS-1 receptor (Homo sapiens) (Q969F8 whole entry, looked up): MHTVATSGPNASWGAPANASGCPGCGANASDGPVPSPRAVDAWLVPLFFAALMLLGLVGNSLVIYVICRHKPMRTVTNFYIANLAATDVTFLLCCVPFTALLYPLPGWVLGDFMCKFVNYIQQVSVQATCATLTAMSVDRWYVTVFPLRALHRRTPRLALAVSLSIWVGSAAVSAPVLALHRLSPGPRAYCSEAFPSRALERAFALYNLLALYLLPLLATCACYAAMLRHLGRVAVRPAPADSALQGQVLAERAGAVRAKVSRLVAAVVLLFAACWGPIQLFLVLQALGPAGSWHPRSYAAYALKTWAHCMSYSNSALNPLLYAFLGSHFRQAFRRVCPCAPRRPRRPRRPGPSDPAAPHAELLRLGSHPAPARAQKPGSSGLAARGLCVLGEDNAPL
# Chain of Gonadotropin-releasing hormone receptor (Homo sapiens) (P30968 whole entry, looked up): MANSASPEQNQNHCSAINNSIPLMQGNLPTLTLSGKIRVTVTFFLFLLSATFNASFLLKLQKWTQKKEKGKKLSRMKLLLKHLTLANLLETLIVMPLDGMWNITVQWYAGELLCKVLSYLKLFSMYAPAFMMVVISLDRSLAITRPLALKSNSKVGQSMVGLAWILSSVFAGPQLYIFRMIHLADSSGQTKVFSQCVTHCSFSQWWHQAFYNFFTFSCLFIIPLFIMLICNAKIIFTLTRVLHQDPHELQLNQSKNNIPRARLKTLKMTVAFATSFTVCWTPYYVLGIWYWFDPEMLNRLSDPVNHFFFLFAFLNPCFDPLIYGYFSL
# Chain of 5-hydroxytryptamine receptor 2A (Homo sapiens) (P28223 whole entry, looked up): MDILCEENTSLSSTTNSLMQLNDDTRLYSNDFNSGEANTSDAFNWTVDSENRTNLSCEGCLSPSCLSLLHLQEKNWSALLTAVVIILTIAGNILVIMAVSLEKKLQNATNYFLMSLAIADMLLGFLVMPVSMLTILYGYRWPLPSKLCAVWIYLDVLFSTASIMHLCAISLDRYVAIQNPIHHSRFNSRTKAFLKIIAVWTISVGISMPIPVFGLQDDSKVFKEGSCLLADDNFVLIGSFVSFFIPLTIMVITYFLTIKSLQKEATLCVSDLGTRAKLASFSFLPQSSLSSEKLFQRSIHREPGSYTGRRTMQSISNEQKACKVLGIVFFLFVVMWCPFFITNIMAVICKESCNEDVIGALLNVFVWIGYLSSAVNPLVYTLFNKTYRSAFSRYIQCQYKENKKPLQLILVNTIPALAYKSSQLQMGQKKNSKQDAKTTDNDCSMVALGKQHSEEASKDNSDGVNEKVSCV
# Chain of Beta-2 adrenergic receptor (Homo sapiens) (P07550 whole entry, looked up): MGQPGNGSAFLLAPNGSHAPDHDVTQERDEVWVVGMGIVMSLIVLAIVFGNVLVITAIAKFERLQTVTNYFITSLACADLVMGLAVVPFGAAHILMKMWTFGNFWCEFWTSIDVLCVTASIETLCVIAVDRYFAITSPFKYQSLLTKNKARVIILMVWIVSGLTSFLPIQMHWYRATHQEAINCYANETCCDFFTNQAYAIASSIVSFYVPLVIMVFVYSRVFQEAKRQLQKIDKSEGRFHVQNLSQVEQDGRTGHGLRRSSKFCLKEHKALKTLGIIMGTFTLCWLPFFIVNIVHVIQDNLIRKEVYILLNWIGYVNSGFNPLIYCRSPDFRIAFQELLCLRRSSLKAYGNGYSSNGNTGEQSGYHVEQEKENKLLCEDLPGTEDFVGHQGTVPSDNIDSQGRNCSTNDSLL
# Chain of Muscarinic acetylcholine receptor M1 (Homo sapiens) (P11229 whole entry, looked up): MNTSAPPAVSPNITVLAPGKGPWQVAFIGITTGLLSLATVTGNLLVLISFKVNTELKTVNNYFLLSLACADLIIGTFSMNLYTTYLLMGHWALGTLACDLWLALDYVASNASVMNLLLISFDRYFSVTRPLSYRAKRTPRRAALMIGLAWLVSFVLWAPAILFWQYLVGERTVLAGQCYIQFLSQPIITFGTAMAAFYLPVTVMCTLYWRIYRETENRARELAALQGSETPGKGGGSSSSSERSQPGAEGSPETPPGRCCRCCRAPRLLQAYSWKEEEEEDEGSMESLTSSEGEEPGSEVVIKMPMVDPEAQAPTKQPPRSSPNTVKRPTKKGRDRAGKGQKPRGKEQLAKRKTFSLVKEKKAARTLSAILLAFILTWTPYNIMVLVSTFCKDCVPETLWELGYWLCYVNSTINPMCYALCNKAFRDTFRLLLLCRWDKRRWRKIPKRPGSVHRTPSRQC
# Chain of D(2) dopamine receptor (Homo sapiens) (P14416 whole entry, looked up): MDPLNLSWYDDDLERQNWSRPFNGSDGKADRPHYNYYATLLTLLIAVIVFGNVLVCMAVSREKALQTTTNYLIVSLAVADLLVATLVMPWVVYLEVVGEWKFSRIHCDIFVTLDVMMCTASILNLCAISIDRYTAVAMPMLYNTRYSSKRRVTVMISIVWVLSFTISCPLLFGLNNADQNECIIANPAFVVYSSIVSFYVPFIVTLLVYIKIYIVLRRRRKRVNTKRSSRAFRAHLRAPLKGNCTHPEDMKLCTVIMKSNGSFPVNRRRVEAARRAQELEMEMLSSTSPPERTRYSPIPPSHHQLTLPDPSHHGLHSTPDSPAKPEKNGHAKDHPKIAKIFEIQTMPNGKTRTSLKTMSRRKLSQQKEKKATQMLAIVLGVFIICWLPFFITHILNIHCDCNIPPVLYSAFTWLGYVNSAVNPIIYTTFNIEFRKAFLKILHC
SMILES,Potency [1],Potency [2],Potency [3],Potency [4],Potency [5],Potency [6],Potency [7],Potency [8],Potency [9],Potency [10],Potency [11],Potency [12],Potency [13],Potency [14],Potency [15],Potency [16],Potency [17],Potency [18],Potency [19],Potency [20]
Cc1sccc1Br,inactive,inactive,inactive,inactive,inactive,inactive,inactive,inactive,inactive,inactive,inactive,inactive,inactive,inactive,inactive,inactive,inactive,–,–,–
CCCCC(CC)COC(=O)c1ccc(O)cc1 (centres undefined),27.2 µM (active) and 30.6 µM (active),inactive,inactive,inactive,inactive,inactive,inactive,40.8 µM (active),45.8 µM (active),40.6 µM (active),inactive,inactive,–,–,inactive,inactive,–,inactive,inactive,–
C[C@@H](O)[C@H]1C(=O)N2C(C(=O)O)=C(SCCN=CN)C[C@H]12,inactive,inactive,inactive,inactive,inactive,inactive,inactive,inactive,inactive,inactive,inactive,inactive,inactive,inactive,inactive,inactive,inactive,inactive,inactive,–
CCCCCCCCCCCC[N+](C)(C)CCCS(=O)(=O)[O-],inactive,inactive,inactive,inactive,inactive,inactive,inactive,inactive,inactive,inactive,inactive,inactive,inactive,inactive,inactive,inactive,inactive,33.8 µM (active),inactive,–
CC(=O)NCCO,inactive,inactive,inactive,inactive,inactive,inactive,inactive,inactive,inactive,–,inactive,inactive,inactive,inactive,inactive,inactive,inactive,–,inactive,inactive
CCC(C)c1ccccc1 (centres undefined),inactive,inactive,inactive,inactive,inactive,inactive,inactive,inactive,inactive,–,inactive,inactive,inactive,–,inactive,inactive,inactive,–,inactive,inactive
CCCCCCCCCCCCCCC(=O)O,inactive,inactive,inactive,inactive,inactive,inactive,inactive,inactive,inactive,–,inactive,inactive,inactive,–,inactive,–,–,inactive,inactive,inactive
O=[N+]([O-])c1ccccc1CCO,inactive,inactive,inactive,inactive,inactive,inactive,inactive,inactive,inactive,–,inactive,inactive,inactive,inactive,inactive,–,–,0.0011 µM (active),inactive,inactive
